According to PubChem BioAssay (NCATS):
Results filed as inconclusive are left out. Activity calls are given as the source filed them. Calls follow the shape of the dose curve; as a rule, active = well fitted curve in the direction sought with a large enough effect; inconclusive = small, poorly fitted or top-dose-only effect, or another doubt; inactive = no such curve, though single readings can be large; an effect the other way counts as inactive or inconclusive.

Key:
[1] = biological target: Glutathione peroxidase 1 (Homo sapiens) (UniProt P07203); experiment: Primary qHTS Assay for Inhibitors of Recombinant Selenoprotein Glutathione Peroxidase 1 (GPX1) (AID 1845191); conditions: recombinant GPX1, GR-coupled NADPH fluorescence, 15 min; series mostly up to 48.8 µM; also: nearly all actives have a fitted effect of over 65% in size; as to activity, negative = inhibition: % is scaled to controls: 0 for no effect and ±100 for the full control effect
Sequence of Glutathione peroxidase 1 (Homo sapiens) (P07203 whole entry, looked up): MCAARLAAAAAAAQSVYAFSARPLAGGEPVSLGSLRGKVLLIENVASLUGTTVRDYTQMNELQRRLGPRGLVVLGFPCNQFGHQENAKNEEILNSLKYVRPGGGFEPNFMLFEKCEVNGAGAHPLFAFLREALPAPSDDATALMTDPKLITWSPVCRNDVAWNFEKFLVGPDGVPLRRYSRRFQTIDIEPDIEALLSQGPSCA
How it was run: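 NADPH consumption tracked by fluorescence at 340/450 nm between t=0 and t=15 min, room temperature. Final mix: 10 nM GPX1, 100 nM glutathione reductase, 1 mM GSH, 0.5 mM NADPH, 0.5 mM cumene hydroperoxide, 0.01% BSA; 30 min compound–enzyme preincubation.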

[2] = biological target: Phospholipid hydroperoxide glutathione peroxidase GPX4 (Homo sapiens) (UniProt P36969); experiment: Primary qHTS Assay for Inhibitors of Recombinant Selenoprotein Glutathione Peroxidase 4 (GPX4) (AID 1845192); conditions: recombinant GPX4, GR-coupled NADPH fluorescence, 15 min; series mostly up to 50 µM; also: nearly all actives have a fitted effect of over 65% in size; as to activity change, negative = inhibition: % is scaled to controls: 0 for no effect and ±100 for the full control effect
Sequence of Phospholipid hydroperoxide glutathione peroxidase GPX4 (Homo sapiens) (P36969 whole entry, looked up): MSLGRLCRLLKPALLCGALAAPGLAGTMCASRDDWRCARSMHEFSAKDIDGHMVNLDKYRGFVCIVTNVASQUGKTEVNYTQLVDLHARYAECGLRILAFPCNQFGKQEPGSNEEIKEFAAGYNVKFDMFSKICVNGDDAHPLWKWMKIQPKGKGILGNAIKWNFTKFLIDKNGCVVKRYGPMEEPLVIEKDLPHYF
How it was run: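 NADPH consumption followed by fluorescence at 340/450 nm, t=0 and after 15 min at room temperature. Reaction started with cumene hydroperoxide (0.5 mM final) after 30 min compound–GPX4 preincubation; final 200 nM GPX4, 100 nM GR, 1 mM GSH, 0.5 mM NADPH.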

[3] = biological target: Luciferin 4-monooxygenase (Photinus pyralis) (UniProt P08659); experiment: Primary firefly luciferase (FLuc) qHTS assay for identification of artifact compounds. (AID 1845220); conditions: purified firefly luciferase, luminescence, 5 min; series mostly up to 54.1 µM; also: nearly all actives have a fitted effect of over 60% in size;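 as to activity change, negative = inhibition: plate controls were DMSO vehicle for no effect and no enzyme for full effect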
How it was run: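 Cell-free, 1536-well qHTS. Buffer pH 7.6 with 0.01% Tween-20 and 0.05% BSA; 10 uM D-luciferin, 10 uM ATP; 10 nM P. pyralis luciferase; luminescence after 5 min.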

[4] = Primary fluorescence-based thiol-reactive (MSTI) qHTS assay for identification of artifact compounds. (AID 1845221); conditions: MSTI thiol-reactivity probe, 1 h; series mostly up to 53.8 µM; also: nearly all actives have a fitted effect of over 65% in size; also: potency is read from the fitted curve at half-maximal effect;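 as to activity change, negative = thiol reactive: thiol-reactive compounds lower the probe fluorescence signal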
How it was run: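 Compounds were incubated 1 h at room temperature in the dark with the MSTI probe (4 uM) in PBS pH 7.4, 2% DMSO. Signals were normalized between Acetyl-MSTI and MSTI.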

[5] = test system: Nanoluciferase (engineered Oplophorus gracilirostris luciferase); experiment: Primary Nanoluciferase (NLuc) qHTS assay for identification of artifact compounds. (AID 1845222); conditions: NLuc-conditioned medium, Nano-Glo luminescence, 5 min; series mostly up to 54.1 µM;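 also: 0% = DMSO and -100% = no enzyme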
How it was run: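 Compounds are pinned into diluted (1:55) conditioned medium of NLuc-expressing S16 cells and held 15 min at room temperature protected from light. Nano-Glo substrate follows, and luminescence is read 5 min later.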

[6] = Primary redox qHTS assay for identification of artifact compounds. (AID 1845223); conditions: Amplex Red/HRP redox cycling with DTT, fluorescence; series mostly up to 53.8 µM;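 also: 0% = DMSO and 100% = reference compound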
How it was run: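 Redox-cycling detection via DTT (250 uM final) oxidation coupled to Amplex Red (25 uM)/HRP (250 mU/mL) in HBSS. 15 min preincubation plus 30 min after DTT, room temperature. Ex/Em 525/598 nm; 4-parameter Hill fit against DMSO and 10 uM DA3003.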

COc1ccccc1NC(=O)OCC1CCN(C(=O)OC(C)(C)C)CC1
inactive: Potency [1] | Potency [2] | Potency [3] | Potency [4] | Potency [5] | Potency [6]

CC(=O)O[C@@H]1C[C@H](O)[C@@]23CO[C@H](O)[C@]1(C)C2C[C@@H](O)[C@]1(C)C3C(=O)[C@H](OC(C)=O)[C@@]2(C)[C@H](c3ccoc3)C[C@H]3O[C@]321 (some centres undefined)
inactive: Potency [1] | Potency [2] | Potency [3] | Potency [4] | Potency [5] | Potency [6]

COc1cc(Nc2nc3c(s2)CCCC3c2ccc(F)cc2)ccc1-n1cnc(C)c1 (centres undefined)
active: Potency [4] 11.9 µM
inactive: Potency [1] | Potency [2] | Potency [3] | Potency [5] | Potency [6]

CC1(C)CC[C@]2(C(=O)O[C@@H]3O[C@H](CO)[C@@H](O)[C@H](O)[C@H]3O)CC[C@]3(C)C(=CCC4[C@@]5(C)CC[C@H](O[C@@H]6O[C@H](C(=O)O)[C@@H](O)[C@H](O)[C@H]6O)[C@@](C)(CO)C5CC[C@]43C)C2C1 (some centres undefined)
inactive: Potency [1] | Potency [2] | activity change, negative = inhibition [3] -3.91% [at 11.6 µM] | activity change, negative = thiol reactive [4] 129% [at 11.5 µM] | activity, negative = inhibition [5] -2.6% [at 11.6 µM] | redox activity (% of DA3003) [6] 15.6% [at 11.5 µM]

C[C@@H]1O[C@@H](O[C@@H]2[C@@H](O)[C@H](O[C@H]3[C@H](O[C@H]4CC[C@@]5(C)C(CC[C@]6(C)C5CC=C5[C@@H]7CC(C)(C)CC[C@]7(C(=O)O[C@@H]7O[C@H](CO)[C@@H](O)[C@H](O)[C@H]7O[C@@H]7O[C@@H](C)[C@H](O[C@@H]8O[C@@H](C)[C@H](O)[C@@H](O)[C@H]8O)[C@@H](O)[C@H]7O)CC[C@]56C)[C@@]4(C)CO)O[C@H](C(=O)O)[C@@H](O)[C@@H]3O)O[C@H](CO)[C@H]2O)[C@H](O)[C@H](O)[C@H]1O (some centres undefined)
inactive: activity, negative = inhibition [1] -4.58% [at 9.52 µM] | activity change, negative = inhibition [2] 1.11% [at 9.73 µM] | activity change, negative = inhibition [3] -1.57% [at 11.6 µM] | activity change, negative = thiol reactive [4] 155% [at 11.5 µM] | activity, negative = inhibition [5] 0% [at 11.6 µM] | redox activity (% of DA3003) [6] 1.07% [at 11.5 µM]

CC1CC2OC3(OC2C(C)(C)O)C1C1(C)CCC24CC25CCC(O[C@@H]2OC[C@@H](O)[C@H](O)[C@H]2O)C(C)(C)C5CC=C4C1(C)C3O (some centres undefined)
inactive: Potency [1] | Potency [2] | Potency [3] | Potency [4] | Potency [5] | Potency [6]

Cc1cc(Nc2nc(NC(C)c3ncc(F)cn3)ncc2Cl)n[nH]1 (centres undefined)
inactive: Potency [1] | Potency [2] | Potency [3] | Potency [4] | Potency [5] | Potency [6]

O=C(/C=C\c1ccc(O)cc1)N[C@@H](Cc1ccc(O)cc1)C(=O)O
active: Potency [4] 6.56 µM
inactive: Potency [1] | Potency [2] | Potency [3] | Potency [5] | Potency [6]

C[C@]12C=C[C@@]3(CCC4[C@](C)(CO)CCC[C@@]4(C)C3CC1)C2 (some centres undefined)
inactive: Potency [1] | Potency [2] | Potency [3] | Potency [4] | Potency [5] | Potency [6]

COc1cc2c(cc1O)[C@H](c1ccc(O[C@@H]3O[C@H](CO)[C@@H](O)[C@H](O)[C@H]3O)c(OC)c1)[C@@H](CO)[C@](O)(CO)C2
inactive: Potency [1] | Potency [2] | Potency [3] | Potency [5] | Potency [6]
active: Potency [4] 5.19 µM

CC(=O)OC1C(c2ccccc2)CCC(c2ccccc2)C1OC(C)=O (centres undefined)
inactive: Potency [1] | Potency [2] | Potency [3] | Potency [4] | Potency [5] | Potency [6]

CN(C)CC1CCOC1(c1ccccc1)c1ccccc1 (centres undefined)
inactive: Potency [1] | Potency [2] | Potency [3] | Potency [4] | Potency [5] | Potency [6]

O=C1C=CC2OC(c3ccccc3)C(O)C2O1 (centres undefined)
active: Potency [4] 23.8 µM
inactive: Potency [1] | Potency [2] | Potency [3] | Potency [5] | Potency [6]

CC(C)c1nnc(-c2ccc(-c3ccccc3)nc2)n1-c1cccc2nonc12
inactive: Potency [1] | Potency [2] | Potency [3] | Potency [4] | Potency [5] | Potency [6]

CC1(C)C2CC(OC3OC(COC4OCC(O)(CO)C4O)C(O)C(O)C3O)C1(C)CC2O (centres undefined)
inactive: Potency [1] | Potency [2] | Potency [3] | Potency [4] | Potency [5] | Potency [6]

C[C@H](C(=O)NC1CCCC1)N(C(=O)Cn1nnc(-c2ccc3c(c2)OCO3)n1)C1CCCCC1
inactive: Potency [1] | Potency [2] | Potency [3] | Potency [4] | Potency [5] | Potency [6]

C=C(C)C1CCC2(C(=O)O[C@@H]3O[C@H](CO[C@@H]4O[C@H](CO)[C@@H](O)[C@H](O)[C@H]4O)[C@@H](O)[C@H](O[C@@H]4O[C@@H](C)[C@H](O)[C@@H](O)[C@H]4O)[C@H]3O)CCC3(C(=O)O)C(CCC4C5(C)CCC(O)C(C)(C)C5CCC43C)C12 (some centres undefined)
inactive: Potency [1] | Potency [2] | outcome [3] inactive [at 11.6 µM] | activity change, negative = thiol reactive [4] 301% [at 11.5 µM] | activity, negative = inhibition [5] 0% [at 11.6 µM] | redox activity (% of DA3003) [6] 10.3% [at 11.5 µM]

C=C(CO[C@@H]1O[C@H](CO[C@@H]2OC[C@](O)(CO)[C@H]2O)[C@@H](O)[C@H](O)[C@H]1O)C1Cc2cc(C(C)=O)ccc2O1 (some centres undefined)
inactive: Potency [1] | Potency [2] | Potency [3] | Potency [5] | Potency [6]
active: Potency [4] 5.19 µM

CC12CCC(C(OC3OC(COC4OCC(O)(CO)C4O)C(O)C(O)C3O)C1)C(C)(C)O2 (centres undefined)
inactive: Potency [1] | Potency [2] | Potency [3] | Potency [4] | Potency [5] | Potency [6]
